PMC11006913

What was measured:
Experiment in all cases: PBM; 200 nM protein, PBS
Conditions in all cases: dsDNA, one strand shown
[1] = biological target: CRX (Homo sapiens, UniProt O43186 26-111)
[2] = biological target: CRX (Homo sapiens, UniProt O43186 26-111, E42D)
[3] = biological target: PITX2 (Homo sapiens, UniProt Q99697 72-157)
[4] = biological target: CRX (Homo sapiens, UniProt O43186 26-111, R41L)
[5] = biological target: VAX1 (Homo sapiens, UniProt Q5SQQ9 86-172)
[6] = biological target: VAX1 (Homo sapiens, UniProt Q5SQQ9 86-172, T142I)
VAX1 (Homo sapiens, UniProt Q5SQQ9 86-172, T142I), sequence (Q5SQQ9 86-172 T142I): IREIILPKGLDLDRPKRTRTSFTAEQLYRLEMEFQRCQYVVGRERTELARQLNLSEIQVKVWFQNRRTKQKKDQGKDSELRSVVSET

[7] = biological target: VAX1 (Homo sapiens, UniProt Q5SQQ9 86-172, K157R)
VAX1 (Homo sapiens, UniProt Q5SQQ9 86-172, K157R), sequence (Q5SQQ9 86-172 K157R): as the sequence (Q5SQQ9 86-172 T142I) above, with I57T, K72R counted along it

CRX (Homo sapiens, UniProt O43186 26-111), sequence (O43186 26-111): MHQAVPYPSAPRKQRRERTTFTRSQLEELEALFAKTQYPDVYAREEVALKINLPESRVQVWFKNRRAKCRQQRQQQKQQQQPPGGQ
CRX (Homo sapiens, UniProt O43186 26-111, E42D), sequence (O43186 26-111 E42D): as the sequence (O43186 26-111) above, with E17D counted along it
CRX (Homo sapiens, UniProt O43186 26-111, R41L), sequence (O43186 26-111 R41L): as the sequence (O43186 26-111) above, with R16L counted along it
VAX1 (Homo sapiens, UniProt Q5SQQ9 86-172), sequence (Q5SQQ9 86-172): as the sequence (Q5SQQ9 86-172 T142I) above, with I57T counted along it

Sequence	binding signal [1]	binding signal [2]	binding signal [3]	binding signal [4]	binding signal [5]	binding signal [6]	binding signal [7]
GGATTAAC	13.6 upbm affinity estimate (log intensity, higher = more binding, comparable within an allelic series)	13.6 upbm affinity estimate (log intensity, higher = more binding, comparable within an allelic series)	13.3 upbm affinity estimate (log intensity, higher = more binding, comparable within an allelic series)	13.5 upbm affinity estimate (log intensity, higher = more binding, comparable within an allelic series)	–	–	–
AGATTAAG	13.1 upbm affinity estimate (log intensity, higher = more binding, comparable within an allelic series)	13 upbm affinity estimate (log intensity, higher = more binding, comparable within an allelic series)	12.6 upbm affinity estimate (log intensity, higher = more binding, comparable within an allelic series)	12.6 upbm affinity estimate (log intensity, higher = more binding, comparable within an allelic series)	–	–	–
CTAATCCA	13.3 upbm affinity estimate (log intensity, higher = more binding, comparable within an allelic series)	13.3 upbm affinity estimate (log intensity, higher = more binding, comparable within an allelic series)	13.2 upbm affinity estimate (log intensity, higher = more binding, comparable within an allelic series)	13 upbm affinity estimate (log intensity, higher = more binding, comparable within an allelic series)	–	–	–
GCGCACGC	8.22 upbm affinity estimate (log intensity, higher = more binding, comparable within an allelic series)	8.37 upbm affinity estimate (log intensity, higher = more binding, comparable within an allelic series)	7.91 upbm affinity estimate (log intensity, higher = more binding, comparable within an allelic series)	8.29 upbm affinity estimate (log intensity, higher = more binding, comparable within an allelic series)	–	–	–
GGGATTAC	13.2 upbm affinity estimate (log intensity, higher = more binding, comparable within an allelic series)	13.2 upbm affinity estimate (log intensity, higher = more binding, comparable within an allelic series)	13.1 upbm affinity estimate (log intensity, higher = more binding, comparable within an allelic series)	13.2 upbm affinity estimate (log intensity, higher = more binding, comparable within an allelic series)	–	–	–
AACTTTAA	10.5 upbm affinity estimate (log intensity, higher = more binding, comparable within an allelic series)	10.2 upbm affinity estimate (log intensity, higher = more binding, comparable within an allelic series)	–	–	9.82 upbm affinity estimate (log intensity, higher = more binding, comparable within an allelic series)	9.35 upbm affinity estimate (log intensity, higher = more binding, comparable within an allelic series)	9.35 upbm affinity estimate (log intensity, higher = more binding, comparable within an allelic series)
CGTAATCC	13.2 upbm affinity estimate (log intensity, higher = more binding, comparable within an allelic series)	13.2 upbm affinity estimate (log intensity, higher = more binding, comparable within an allelic series)	13 upbm affinity estimate (log intensity, higher = more binding, comparable within an allelic series)	13.2 upbm affinity estimate (log intensity, higher = more binding, comparable within an allelic series)	–	–	–
AGAGATTA	13.1 upbm affinity estimate (log intensity, higher = more binding, comparable within an allelic series)	13.1 upbm affinity estimate (log intensity, higher = more binding, comparable within an allelic series)	12.7 upbm affinity estimate (log intensity, higher = more binding, comparable within an allelic series)	13 upbm affinity estimate (log intensity, higher = more binding, comparable within an allelic series)	–	–	–
GGGGATTA	13.7 upbm affinity estimate (log intensity, higher = more binding, comparable within an allelic series)	13.8 upbm affinity estimate (log intensity, higher = more binding, comparable within an allelic series)	13.5 upbm affinity estimate (log intensity, higher = more binding, comparable within an allelic series)	13.8 upbm affinity estimate (log intensity, higher = more binding, comparable within an allelic series)	–	–	–
ATAATCCA	13.2 upbm affinity estimate (log intensity, higher = more binding, comparable within an allelic series)	13.3 upbm affinity estimate (log intensity, higher = more binding, comparable within an allelic series)	13 upbm affinity estimate (log intensity, higher = more binding, comparable within an allelic series)	13.3 upbm affinity estimate (log intensity, higher = more binding, comparable within an allelic series)	–	–	–
ATAATCCC	13.5 upbm affinity estimate (log intensity, higher = more binding, comparable within an allelic series)	13.7 upbm affinity estimate (log intensity, higher = more binding, comparable within an allelic series)	13.2 upbm affinity estimate (log intensity, higher = more binding, comparable within an allelic series)	13.7 upbm affinity estimate (log intensity, higher = more binding, comparable within an allelic series)	–	–	–
GGATTAAA	13.5 upbm affinity estimate (log intensity, higher = more binding, comparable within an allelic series)	13.6 upbm affinity estimate (log intensity, higher = more binding, comparable within an allelic series)	13.3 upbm affinity estimate (log intensity, higher = more binding, comparable within an allelic series)	13.4 upbm affinity estimate (log intensity, higher = more binding, comparable within an allelic series)	–	–	–
AAGGATTA	13.4 upbm affinity estimate (log intensity, higher = more binding, comparable within an allelic series)	13.4 upbm affinity estimate (log intensity, higher = more binding, comparable within an allelic series)	13.2 upbm affinity estimate (log intensity, higher = more binding, comparable within an allelic series)	13.4 upbm affinity estimate (log intensity, higher = more binding, comparable within an allelic series)	–	–	–
CGTTAATC	12.8 upbm affinity estimate (log intensity, higher = more binding, comparable within an allelic series)	12.6 upbm affinity estimate (log intensity, higher = more binding, comparable within an allelic series)	12.4 upbm affinity estimate (log intensity, higher = more binding, comparable within an allelic series)	12.3 upbm affinity estimate (log intensity, higher = more binding, comparable within an allelic series)	–	–	–
GACAACCA	8.34 upbm affinity estimate (log intensity, higher = more binding, comparable within an allelic series)	8.18 upbm affinity estimate (log intensity, higher = more binding, comparable within an allelic series)	7.92 upbm affinity estimate (log intensity, higher = more binding, comparable within an allelic series)	8.21 upbm affinity estimate (log intensity, higher = more binding, comparable within an allelic series)	–	–	–
TAATCCCA	13.4 upbm affinity estimate (log intensity, higher = more binding, comparable within an allelic series)	13.4 upbm affinity estimate (log intensity, higher = more binding, comparable within an allelic series)	13.4 upbm affinity estimate (log intensity, higher = more binding, comparable within an allelic series)	13.3 upbm affinity estimate (log intensity, higher = more binding, comparable within an allelic series)	–	–	–
CGCTGCCG	8.07 upbm affinity estimate (log intensity, higher = more binding, comparable within an allelic series)	8.09 upbm affinity estimate (log intensity, higher = more binding, comparable within an allelic series)	–	8.04 upbm affinity estimate (log intensity, higher = more binding, comparable within an allelic series)	6.84 upbm affinity estimate (log intensity, higher = more binding, comparable within an allelic series)	7.05 upbm affinity estimate (log intensity, higher = more binding, comparable within an allelic series)	6.97 upbm affinity estimate (log intensity, higher = more binding, comparable within an allelic series)
AGTTAATC	12.7 upbm affinity estimate (log intensity, higher = more binding, comparable within an allelic series)	12.7 upbm affinity estimate (log intensity, higher = more binding, comparable within an allelic series)	12.3 upbm affinity estimate (log intensity, higher = more binding, comparable within an allelic series)	12.4 upbm affinity estimate (log intensity, higher = more binding, comparable within an allelic series)	–	–	–
ACGGATTA	13.5 upbm affinity estimate (log intensity, higher = more binding, comparable within an allelic series)	13.5 upbm affinity estimate (log intensity, higher = more binding, comparable within an allelic series)	13.1 upbm affinity estimate (log intensity, higher = more binding, comparable within an allelic series)	13.5 upbm affinity estimate (log intensity, higher = more binding, comparable within an allelic series)	–	–	–
GGATTAGA	13.3 upbm affinity estimate (log intensity, higher = more binding, comparable within an allelic series)	13.2 upbm affinity estimate (log intensity, higher = more binding, comparable within an allelic series)	13.1 upbm affinity estimate (log intensity, higher = more binding, comparable within an allelic series)	13.1 upbm affinity estimate (log intensity, higher = more binding, comparable within an allelic series)	–	–	–
AGGGATTA	13.6 upbm affinity estimate (log intensity, higher = more binding, comparable within an allelic series)	13.7 upbm affinity estimate (log intensity, higher = more binding, comparable within an allelic series)	13.5 upbm affinity estimate (log intensity, higher = more binding, comparable within an allelic series)	13.7 upbm affinity estimate (log intensity, higher = more binding, comparable within an allelic series)	–	–	–
ATGGATTA	13.2 upbm affinity estimate (log intensity, higher = more binding, comparable within an allelic series)	13.2 upbm affinity estimate (log intensity, higher = more binding, comparable within an allelic series)	13.2 upbm affinity estimate (log intensity, higher = more binding, comparable within an allelic series)	13 upbm affinity estimate (log intensity, higher = more binding, comparable within an allelic series)	–	–	–
CCTAATCC	13.5 upbm affinity estimate (log intensity, higher = more binding, comparable within an allelic series)	13.6 upbm affinity estimate (log intensity, higher = more binding, comparable within an allelic series)	13.3 upbm affinity estimate (log intensity, higher = more binding, comparable within an allelic series)	13.2 upbm affinity estimate (log intensity, higher = more binding, comparable within an allelic series)	–	–	–
